From PubChem BioAssay (NCI) come the findings set out here.

Molecules are shown by their SMILES. This is part of a sample that, as a whole, favours compounds with a hit. Of some 79,000 tested, about 15% had one in any assay. Calls of active or inactive are those of the source. Rule as the data show it: active = growth inhibition above about 70%; inactive = the rest.

One test can be described thus: NCI Yeast Anticancer Drug Screen. Data for the cln2 rad14 strain (AID 165).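 Also: 0% = growth equal to vehicle treated cultures.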 The note with it: S. cerevisiae cln2 rad14 strain, at 50.0 µM, active compounds read high. The method, boiled down: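 Readout is yeast growth inhibition versus vehicle-treated controls, using a strain with cln2 and rad14 alterations exposed to compound.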
For `NC(=O)c1nnsc1N/N=C/c1ccc([N+](=O)[O-])cc1`, the growth inhibition is -2.05% (inactive).
Take `O=C1C(c2ccccc2)=C(O)c2cccc3cccc1c23`: the growth inhibition was 13.4% (inactive).
Consider `O=S1(=O)CCCCC1C(O)(c1ccccc1)c1ccccc1` (stereo not drawn), for which the growth inhibition is 95.5% (active).
Still for that read-out and setting: the value for `CNc1nc2c(C)ccc3[nH]c(NC)nc3c-2n1` was 1.95% (inactive).
On the same count and under the same terms, the value for `CCC(CC)C(=O)OCCCC1CCCO1` (stereo not drawn) was -3.25% (inactive).
Same read-out and setting: to `CC(=O)OCC1OC(n2nnc3c(=O)n(C)c(=O)[nH]c32)C(OC(C)=O)C(OC(C)=O)C1OC(C)=O` (stereo not drawn) belongs 4% (inactive); to `CC1COCOC1c1ccc2c(c1)OCO2` (stereo not drawn), 9.45% (inactive); to `Nc1ccc(OCC(O)N2C(=O)c3ccccc3C2=O)cc1` (stereo not drawn), 14.4% (inactive).
For `O=C(O)/C=C/SCc1ccccc1`, the growth inhibition was -4.3% (inactive).
Same read-out and setting: to `Cc1cc(O)c(C(c2ccc(C#N)cc2)c2c(O)cc(C)[nH]c2=O)c(=O)[nH]1` belongs -6.2% (inactive).
In the case of `CCOC(=O)Nc1nn(-c2ccc3ccccc3n2)c(=O)[nH]1`, the growth inhibition is 11.9% (inactive).
The same measure, in the same setting: to `CCN(CC)CCCCNc1ccnc(N)n1` belongs -23.3% (inactive).
Regarding `Cc1cc(Cc2cccc3ccccc23)nc2c1ccc1ccccc12`, the growth inhibition was 11% (inactive).
Same read-out and setting: the value for `Clc1ccccc1-c1c2ccccc2cc2c1ccc1ccccc12` was -0.85% (inactive); that for `CCn1c(SCC(=O)N/N=C/c2ccccc2)nc2ccccc2c1=O` was -4.55% (inactive).
Turning to `COc1ccc2c(c1)OCc1c-2oc2ccccc2c1=O`, the growth inhibition is -25.4% (inactive).
Still for that read-out and setting: the value for `CC12CC3(C)CC(C)(C1)CC(C(NC(C)(C)C)C(=O)O)(C2)C3` (stereo not drawn) was 5.7% (inactive).
The same measure, in the same setting: the value for `COc1ccc(C2CN=NN2c2ccc([N+](=O)[O-])cc2)cc1` (stereo not drawn) was 28.2% (inactive); that for `CC(=O)C1=C(C)C2CC3(C)CC(C2(C)C1)C3(C)C` (stereo not drawn) was 10.6% (inactive); that for `COC(=O)CCc1ccc(N)cc1` was -4.3% (inactive).
Still for that read-out and setting: the value for `N#C/C(=N\Nc1ccc(F)cc1)C(=O)C1CC1` was 11.3% (inactive); that for `CC(=O)NC(Cc1ccccc1)C(=O)Nc1ccc(C)cc1` (stereo not drawn) was 16.6% (inactive); that for `COC(=O)N/N=C(/CC1(O)C(=O)Nc2ccc([N+](=O)[O-])cc21)c1ccccc1` (stereo not drawn) was -3.2% (inactive).

The next test in a line: NCI Yeast Anticancer Drug Screen. Data for the bub3 strain (AID 167). The note with it: S. cerevisiae bub3 mutant strain, at 50.0 µM, active compounds read high. The method, boiled down: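 Mutant yeast screening strain plus compound; vehicle-treated cultures serve as the 0% inhibition reference.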
In the case of `C[CH2][Sn]([CH2]C)([O]P(=O)(C[Si](C)(C)C)c1ccccc1)[O]P(=O)(C[Si](C)(C)C)c1ccccc1` (stereo not drawn), the growth inhibition was 53.2% (inactive).
Same read-out and setting: the value for `CC(C)(C)NC(=O)Oc1ccc(Br)cc1Br` was 9.75% (inactive); that for `CC1(C)C=CC(=NO)C=C1` was 8.4% (inactive).
On the same count and under the same terms, to `NC(=S)N/N=C/c1ccncc1` belongs 9.35% (inactive); to `O=C1CCCC(C(Sc2ccccc2)(Sc2ccccc2)Sc2ccccc2)C1` (stereo not drawn), 21.9% (inactive).
Same read-out and setting: to `O=C(OC1CCC2(CC1)N=NC1(CCC(OC(=O)c3ccccc3)CC1)S2)c1ccccc1` (stereo not drawn) belongs -1.1% (inactive); to `CSc1nc(=O)cc(N)n1C`, -7.2% (inactive); to `CSc1ccc(NC(=O)Nc2ccc(Cl)cc2C(=O)c2ccccc2)cc1`, 88.5% (active).
As for `CC(=O)C1(N=Nc2ccc(S(N)(=O)=O)cc2)CCOC1=O` (stereo not drawn), the growth inhibition was -29.4% (inactive).
In the case of `CC(C)=CCc1c(C)cc2cc3c(c(O)c2c1O)C(O)=CC(=O)C3(CC=C(C)C)C/C=C(\C)CO` (stereo not drawn), the growth inhibition was 48.9% (inactive).
Consider `CC(=O)Nc1cc2cc(NC(=O)C(Cl)(Cl)Cl)ccc2oc1=O`, for which the growth inhibition is -11.7% (inactive).
`Cc1ccc(F)c(N)c1`: the growth inhibition was 5.75% (inactive).
Still for that read-out and setting: to `CCCCCCCCCCCCCCCCCCCCCCC` belongs -17.2% (inactive).
`CC(C)C(=O)/C=C/c1ccc(Br)cc1`: the growth inhibition was -14.8% (inactive).
On the same count and under the same terms, to `CN(C)CC1CCC/C(=C\c2ccccc2)C1=O` (stereo not drawn) belongs 38.5% (inactive); to `CN(C)C(=O)c1ccc([N+](=O)[O-])cc1`, -4.75% (inactive); to `O=C(N=Nc1c(O)[nH]c2ccccc12)C(=O)N=Nc1c(O)[nH]c2ccccc12`, 7.15% (inactive).
The same measure, in the same setting: to `NC(=O)c1nnsc1N/N=C/c1ccc([N+](=O)[O-])cc1` belongs -20.1% (inactive); to `O=C1C(c2ccccc2)=C(O)c2cccc3cccc1c23`, -3.65% (inactive); to `O=S1(=O)CCCCC1C(O)(c1ccccc1)c1ccccc1` (stereo not drawn), 95.8% (active).
Same read-out and setting: the value for `CNc1nc2c(C)ccc3[nH]c(NC)nc3c-2n1` was -41.4% (inactive); that for `CCC(CC)C(=O)OCCCC1CCCO1` (stereo not drawn) was -3.95% (inactive); that for `CC(=O)OCC1OC(n2nnc3c(=O)n(C)c(=O)[nH]c32)C(OC(C)=O)C(OC(C)=O)C1OC(C)=O` (stereo not drawn) was 8.9% (inactive).
On to `CC1COCOC1c1ccc2c(c1)OCO2` (stereo not drawn), for which the growth inhibition was -9.45% (inactive).
Still for that read-out and setting: the value for `Nc1ccc(OCC(O)N2C(=O)c3ccccc3C2=O)cc1` (stereo not drawn) was 29.9% (inactive).
Same read-out and setting: the value for `O=C(O)/C=C/SCc1ccccc1` was 1.4% (inactive); that for `Cc1cc(O)c(C(c2ccc(C#N)cc2)c2c(O)cc(C)[nH]c2=O)c(=O)[nH]1` was 4.6% (inactive); that for `CCOC(=O)Nc1nn(-c2ccc3ccccc3n2)c(=O)[nH]1` was 7.75% (inactive).
The same measure, in the same setting: to `CCN(CC)CCCCNc1ccnc(N)n1` belongs 18.2% (inactive); to `Cc1cc(Cc2cccc3ccccc23)nc2c1ccc1ccccc12`, -13.9% (inactive); to `Clc1ccccc1-c1c2ccccc2cc2c1ccc1ccccc12`, 5.45% (inactive).
With `CCn1c(SCC(=O)N/N=C/c2ccccc2)nc2ccccc2c1=O`, the growth inhibition is -1.3% (inactive).
The same measure, in the same setting: to `COc1ccc2c(c1)OCc1c-2oc2ccccc2c1=O` belongs -3.95% (inactive); to `CC12CC3(C)CC(C)(C1)CC(C(NC(C)(C)C)C(=O)O)(C2)C3` (stereo not drawn), 18.9% (inactive).
As for `COc1ccc(C2CN=NN2c2ccc([N+](=O)[O-])cc2)cc1` (stereo not drawn), the growth inhibition is 46.1% (inactive).
On the same count and under the same terms, the value for `CC(=O)C1=C(C)C2CC3(C)CC(C2(C)C1)C3(C)C` (stereo not drawn) was -9.75% (inactive); that for `COC(=O)CCc1ccc(N)cc1` was -2.1% (inactive).
For `N#C/C(=N\Nc1ccc(F)cc1)C(=O)C1CC1`, the growth inhibition is 4.3% (inactive).
With `CC(=O)NC(Cc1ccccc1)C(=O)Nc1ccc(C)cc1` (stereo not drawn), the growth inhibition was 11.4% (inactive).
On the same count and under the same terms, to `COC(=O)N/N=C(/CC1(O)C(=O)Nc2ccc([N+](=O)[O-])cc21)c1ccccc1` (stereo not drawn) belongs 0.35% (inactive).
